Potency and affinity values are given separately. Activity calls are given as the source filed them.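 How the source made its calls: active means fitted EC50 under 30 µM, or percent of control over 300% when no usable fit; inactive means the rest.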
The compounds below were run against Estrogen receptor (Homo sapiens) (UniProt P03372) (assay: ERα coactivator recruitment enhancers – biochemical, TR-FRET, ERα LBD, dose response (AID 737)). Settings: TR-FRET ER-alpha LBD / SRC-Cy5 coactivator recruitment; at 12.5 µM; stronger effect = higher value.
Chain of Estrogen receptor (Homo sapiens) (P03372 whole entry, looked up, the tested form may be a part): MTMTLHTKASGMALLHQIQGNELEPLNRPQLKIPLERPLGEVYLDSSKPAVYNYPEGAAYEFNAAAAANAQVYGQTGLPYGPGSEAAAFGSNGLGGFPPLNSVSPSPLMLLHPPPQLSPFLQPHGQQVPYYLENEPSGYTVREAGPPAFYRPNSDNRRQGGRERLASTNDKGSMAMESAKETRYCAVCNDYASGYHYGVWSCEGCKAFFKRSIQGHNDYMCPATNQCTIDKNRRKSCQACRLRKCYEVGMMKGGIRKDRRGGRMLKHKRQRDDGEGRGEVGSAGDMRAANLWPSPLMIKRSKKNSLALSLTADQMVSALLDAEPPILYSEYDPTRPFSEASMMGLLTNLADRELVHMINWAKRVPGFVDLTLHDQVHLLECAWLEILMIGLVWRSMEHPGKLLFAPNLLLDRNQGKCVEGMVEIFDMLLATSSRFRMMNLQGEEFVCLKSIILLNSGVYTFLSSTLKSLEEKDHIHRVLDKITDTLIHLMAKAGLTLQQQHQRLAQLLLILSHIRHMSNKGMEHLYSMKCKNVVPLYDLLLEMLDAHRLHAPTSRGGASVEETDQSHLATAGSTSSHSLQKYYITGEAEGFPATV
With Cc1ccc(S(=O)(=O)c2nc(S(C)(=O)=O)sc2NCC2CCCO2)cc1 (stereo not drawn) the percent of control was 136% (inactive).
In the case of COc1ccc(-c2c(C#N)c(C)nc3c2C(=O)c2ccccc2-3)cc1, the percent of control is reported as 239% (inactive).
COc1ccc(OC)c(C(=O)CSc2nnc(-c3ccc(OC)c(OC)c3)o2)c1 was tested, and the percent of control was 662% (active).
In the case of O=C(COC(=O)C(O)c1ccccc1)c1ccc2c(c1)OCCO2 (stereo not drawn), the percent of control is reported as 108% (inactive).
With O=C(c1cc2ccccc2oc1=O)N(Cc1ccco1)Cc1cccs1 the percent of control was 110% (inactive).
Cc1ccc(C)n1-c1cccc(C(=O)O)c1 was tested, and the percent of control was 26.6% (inactive).
For Cc1ccc(NC(=O)CSc2nnc(Cn3c(=O)sc4ccccc43)n2C)cc1Cl, the percent of control was 165% (inactive).
With O=C(Cc1ccc(Cl)cc1)Nc1ccc2oc(-c3ccncc3)nc2c1 the percent of control was 207% (inactive).
In the case of O=C(Nc1ccc(-c2noc(-c3cccs3)n2)cc1)c1cccnc1, the percent of control is reported as 208% (inactive).
For CCOC(=O)c1sc(NC(=O)c2ccc3ncsc3c2)nc1C, the percent of control was 349% (active).
For CCOC(=O)N1c2ccccc2C=CC1OCC (stereo not drawn), the percent of control was 152% (inactive).
For CCOC(=O)c1c(NC(=O)CSc2nnc(-c3ccccc3)o2)sc(C(C)=O)c1C, the percent of control was 305% (active).
For CCOC(=O)Cn1c(-c2nonc2NC(=O)c2ccccc2F)nc2ccccc21, the percent of control was 218% (inactive).

From PubChem BioAssay AID737 (Emory University Molecular Libraries Screening Center, 2007)
